Assay results from PubChem BioAssay (NCATS).
Values joined by “and” are separate entries in the source; they are usually repeats but may differ in a detail not shown here. Equal entries are not always repeated. Inconclusive results are not listed. Active and inactive are the calls of the source. The call rests on the fitted dose curve; in most records, active means well fitted inhibition curve with a large enough effect; inconclusive means small, poorly fitted or top-dose-only effect; inactive means flat fitted curve, though single readings scatter. Non-standard residues stand in square brackets, D forms with d. Residues, ends and D or L forms follow the SMILES beside them. *: point of attachment. Nva = CCC[C@H](N)C(=O)O; Cbz = O=C(OCc1ccccc1)*

Key:
CRL-7250 = normal cell line; assay: Cytotoxic Profiling of Annotated Libraries Using Quantitative High-Throughput Screening (AID 1296008); settings: Five cell lines viability, CellTiter-Glo ATP luminescence, 48-72 h; max response: stronger effect = lower value
Summary of the method: (§1)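 Compounds were pin-transferred onto cells and incubated 48 or 72 hr at 37 degree Celsius, 95% humidity. CellTiter-Glo was added, plates sat 10 min at room temperature, then ATP-coupled luminescence was imaged as the viability read-out.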

HEK293 = assay: as above; settings: Five cell lines viability, CellTiter-Glo ATP luminescence, 48-72 h; max response: stronger effect = lower value
Summary of the method: as §1

KB-3-1 = assay: as above; settings: Five cell lines viability, CellTiter-Glo ATP luminescence, 48-72 h; max response: stronger effect = lower value
Summary of the method: as §1

MCC-13 = assay: qHTS assay to identify novel small-molecules to repurpose for Merkel cell carcinoma treatment (AID 1296009); settings: MCC and control cell lines, CellTiter-Glo viability, 72 h; series mostly up to 46 µM
Summary of the method: (§2)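 Cells exposed to NPC (8-point) and MIPE (11-point) compound dilutions for 72 hr at 37 degree celsius; viability read by CellTiter-Glo luminescence, normalized to no-cell and DMSO in-plate controls.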

MCC-26 = assay: as above; settings: MCC and control cell lines, CellTiter-Glo viability, 72 h; series mostly up to 46 µM
Summary of the method: as §2

HaCat [1] = assay: Cytotoxic Profiling of Annotated Libraries Using Quantitative High-Throughput Screening (AID 1296008); settings: Five cell lines viability, CellTiter-Glo ATP luminescence, 48-72 h; max response: stronger effect = lower value
Summary of the method: as §1

NIH3T3 = assay: as above; settings: Five cell lines viability, CellTiter-Glo ATP luminescence, 48-72 h; max response: stronger effect = lower value
Summary of the method: as §1

HACAT [2] = assay: qHTS assay to identify novel small-molecules to repurpose for Merkel cell carcinoma treatment (AID 1296009); settings: MCC and control cell lines, CellTiter-Glo viability, 72 h; at 44.8 µM (top of the series) unless noted
Summary of the method: as §2

HEK293T = assay: as above; settings: MCC and control cell lines, CellTiter-Glo viability, 72 h; series mostly up to 44.8 µM
Summary of the method: as §2
Further: nearly all actives have a fitted effect of over 60% in size.
On the % scale 0 is the no-effect control and ±100 the full control effect; potency means the concentration at half of the fitted maximal effect.

c1ccc(CNc2nc(NCc3ccccc3)c3ccccc3n2)cc1
inactive: max response (CRL-7250) -7.33% | Potency (MCC-13) | Potency (MCC-26)
active: Potency (HEK293) 14.8 µM | Potency (KB-3-1) 26.4 µM

Cn1cnc(=N)c2[nH]cnc21
active: Potency (CRL-7250) 8.33 µM | Potency (HaCat [1]) 13.2 µM | Potency (KB-3-1) 10.5 µM | Potency (NIH3T3) 9.35 µM | Potency (MCC-13) 14.8 µM

COc1cccc2c1C(=O)c1c(O)c3c(c(O)c1C2=O)C[C@@](O)(C(C)=O)C[C@H]3O[C@H]1C[C@H](N)[C@H](O)[C@H](C)O1
active: Potency (CRL-7250) 0.132 µM | Potency (HaCat [1]) 0.418 µM | Potency (KB-3-1) 0.235 µM | Potency (NIH3T3) 0.209 µM | Potency (MCC-13) 0.59 µM | Potency (MCC-26) 0.372 µM

COc1ccc(S(=O)(=O)Nc2cc(-c3c(O)ccc4ccccc34)c(O)c3ccccc23)cc1
inactive: max response (CRL-7250) -21.5% | max response (HaCat [1]) -11.6% | outcome (NIH3T3) | Potency (MCC-13) | Potency (MCC-26)

O=C(C=Cc1ccc(CN(CCO)CCc2c[nH]c3ccccc23)cc1)NO
active: Potency (CRL-7250) 0.833 µM | Potency (HaCat [1]) 0.526 µM | Potency (KB-3-1) 0.264 µM | Potency (NIH3T3) 1.05 µM | Potency (MCC-13) 1.66 µM | Potency (MCC-26) 1.18 µM

O=C(O)C(=O)Nc1cccc(C2=NN=N[N]2)c1
inactive: outcome (CRL-7250) | max response (HaCat [1]) -4.6% | max response (KB-3-1) 7.57% | max response (NIH3T3) -1.86% | Potency (MCC-13) | Potency (MCC-26)

OCc1ccccc1O[C@@H]1O[C@H](CO)[C@H](O)[C@H](O)[C@H]1O
inactive: max response (CRL-7250) -20.8% | max response (HaCat [1]) -10.2% | outcome (KB-3-1) | outcome (NIH3T3) | Potency (MCC-13) | Potency (MCC-26)

CC(=O)SCC(Cc1ccccc1)C(=O)NCC(=O)OCc1ccccc1 (stereo not drawn)
inactive: max response (CRL-7250) -7.71% | outcome (HaCat [1]) | max response (KB-3-1) 3.33% | max response (NIH3T3) -4.22% | outcome (HACAT [2]) | Potency (MCC-13) | Potency (MCC-26)

C[C@H](NC(=O)[C@@H](O)c1cc(F)cc(F)c1)C(=O)N[C@@H]1C(=O)N(C)c2ccccc2-c2ccccc21
inactive: max response (CRL-7250) -10.4% | max response (HaCat [1]) -6.76% | max response (KB-3-1) -9.73% | max response (NIH3T3) -4.85% | Potency (MCC-13) | Potency (MCC-26)

O=C(O)[C@H](CC(=O)N1C[C@@H]2CCCC[C@H]2C1)Cc1ccccc1
inactive: outcome (CRL-7250) | outcome (HaCat [1]) | max response (KB-3-1) 2.32% | outcome (NIH3T3) | outcome (HACAT [2]) | Potency (MCC-13) | Potency (MCC-26)

CCCCCCCCCCCCc1ccc(S(=O)(=O)Nc2nncs2)cc1
inactive: outcome (CRL-7250) | max response (HaCat [1]) -11% | outcome (KB-3-1) | outcome (NIH3T3) | Potency (HEK293T) | Potency (MCC-13) | Potency (MCC-26)

C[C@](Cc1c[nH]c2ccccc12)(NC(=O)OC1C2CC3CC(C2)CC1C3)C(=O)NC[C@H](NC(=O)CCC(=O)O)c1ccccc1 (stereo partly drawn)
inactive: outcome (CRL-7250) | outcome (HaCat [1]) | max response (KB-3-1) -2.86% | max response (NIH3T3) -5.4% | outcome (HACAT [2]) | Potency (MCC-13) | Potency (MCC-26)

CON=C(C(=O)N[C@@H]1C(=O)N2C(C(=O)O)=C(CSC(=O)c3ccco3)CS[C@H]12)c1csc(N)n1
inactive: max response (CRL-7250) 4.77% | max response (HaCat [1]) 1.07% | outcome (KB-3-1) | max response (NIH3T3) -6.35% | Potency (HEK293T) | Potency (MCC-13) | Potency (MCC-26)

C=C[C@@H]1CN2CCC1C[C@H]2[C@H](O)c1ccnc2ccc(OC)cc12 (stereo partly drawn)
inactive: max response (CRL-7250) 3.01% | max response (HaCat [1]) -13.1% | max response (KB-3-1) -2.72% | max response (NIH3T3) 3.02% | Potency (MCC-13) | Potency (MCC-26)

O=C(Nc1cccc(Nc2ncc(Br)c(NCCc3cnc[nH]3)n2)c1)N1CCCC1
active: Potency (CRL-7250) 4.18 µM | Potency (HaCat [1]) 9.35 µM | Potency (KB-3-1) 1.32 µM | Potency (NIH3T3) 4.69 µM | Potency (MCC-26) 11.8 µM

CC(C)C[C@H](NC(=O)[C@@H](NC(=O)c1cccc(-c2ccccc2)n1)[C@@H](C)O)B(O)O
active: Potency (CRL-7250) 0.092 µM | Potency (HaCat [1]) 526 nM and 580 nM | Potency (KB-3-1) 187 nM and 184 nM | Potency (NIH3T3) 118 nM and 116 nM | Potency (MCC-13) 0.264 µM | Potency (MCC-26) 0.148 µM

C=CCNc1c(O)cc2c(O)c1C[C@@H](C)C[C@H](OC)[C@@H](O)[C@@H](C)C=C(C)[C@H](OC(N)=O)[C@@H](OC)C=CC=C(C)C(=O)N2
active: Potency (CRL-7250) 0.0372 µM | Potency (HaCat [1]) 0.372 µM | Potency (KB-3-1) 0.0935 µM | Potency (NIH3T3) 0.59 µM | Potency (MCC-13) 5.9 µM

CC(N[C@H]1CCCC[C@H]1NC(=O)c1ccc(Cl)cc1)c1cccc2ccccc12 (stereo partly drawn)
inactive: max response (CRL-7250) 2.81% | outcome (HaCat [1]) | max response (KB-3-1) 1.61% | max response (NIH3T3) -12.9% | outcome (HACAT [2]) | Potency (MCC-13) | Potency (MCC-26)

CCC[C@@H](C=O)NC(=O)[C@H](CC(C)C)NC(=O)[C@H](CC(C)C)NC(=O)OCc1ccccc1 (Cbz-Leu-Leu-[Nva]-aldehyde)
active: Potency (CRL-7250) 4.18 µM | Potency (HaCat [1]) 9.35 µM | Potency (KB-3-1) 2.96 µM | Potency (NIH3T3) 14.8 µM | Potency (MCC-13) 3.32 µM | Potency (MCC-26) 3.32 µM

CC(C)c1cc(C(C)C)c(CC(=O)NS(=O)(=O)Oc2c(C(C)C)cccc2C(C)C)c(C(C)C)c1
inactive: max response (CRL-7250) 4.74% and 1.75% | max response (HaCat [1]) 0.698% and -52.4% | max response (KB-3-1) 0.649% | Potency (MCC-13) | Potency (MCC-26)

CN[C@@H]1C[C@H]2O[C@@](C)([C@H]1OC)n1c3ccccc3c3c4c(c5c6ccccc6n2c5c31)C(=O)N[C@H]4O
active: Potency (CRL-7250) 0.264 µM | Potency (HaCat [1]) 1.48 µM | Potency (KB-3-1) 2.64 µM | Potency (NIH3T3) 0.166 µM | Potency (MCC-13) 0.332 µM | Potency (MCC-26) 1.66 µM

c1cc(CN2CCCNCCNCCCNCC2)ccc1CN1CCCNCCNCCCNCC1
inactive: max response (CRL-7250) -0.856% | max response (HaCat [1]) -12.9% | max response (KB-3-1) -8.95% | max response (NIH3T3) -1.27% | Potency (HEK293T) | Potency (MCC-13) | Potency (MCC-26)
